Key:
Experiment in all cases: DAPPL (digital affinity profiling via proximity ligation, sequencing); 10 mM Tris-HCl pH 7.5, 50 mM NaCl, 1 mM DTT, 4% glycerol, room temperature, 30 min; GST-TFs on glutathione beads, 16-mer random dsDNA library, 0.1% formaldehyde crosslink after washing; high values mean tight binding
[1] = molecular target: T1, FEV (Homo sapiens, UniProt Q99581 1-238); settings: protein: recombinant; tags: N-terminal GST; dsDNA, one strand shown
T1 sequence: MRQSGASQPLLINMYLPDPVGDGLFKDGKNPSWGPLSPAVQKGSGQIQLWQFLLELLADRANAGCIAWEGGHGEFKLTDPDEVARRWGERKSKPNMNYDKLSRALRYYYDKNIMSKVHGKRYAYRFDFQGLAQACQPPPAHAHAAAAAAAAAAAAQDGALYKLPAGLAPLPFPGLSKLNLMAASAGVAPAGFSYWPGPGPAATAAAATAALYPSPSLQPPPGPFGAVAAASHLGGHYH
Outline: (§1)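 The binding signal reported is, for every hexamer, its read frequency for a factor over its read frequency for the tag-only sample. Reads came from pools of yeast-expressed, GST-fused human transcription factors on glutathione beads, barcoded with DNA and mixed with that sample, which were incubated with 200 nmole of a random double-stranded 16-mer DNA library in Tris/NaCl/DTT/glycerol buffer at room temperature for 30 min. After washing, the pools were crosslinked with 0.1% formaldehyde, proximity-ligated with BsaI/T4 ligase for 1 h at 37 °C, PCR-amplified and sequenced on an Illumina NextSeq500.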

[2] = molecular target: ETV5 (Homo sapiens, UniProt P41161 1-510); settings: protein: recombinant; tags: N-terminal GST; dsDNA, one strand shown
Outline: as §1

[3] = molecular target: HSF1 (Homo sapiens, UniProt Q00613 1-529); settings: protein: recombinant; tags: N-terminal GST; chain copies: 3; dsDNA, one strand shown
Outline: as §1

[4] = molecular target: T2, SPIC (Homo sapiens, UniProt Q8N5J4 1-248); settings: protein: recombinant; tags: N-terminal GST; dsDNA, one strand shown
T2 sequence: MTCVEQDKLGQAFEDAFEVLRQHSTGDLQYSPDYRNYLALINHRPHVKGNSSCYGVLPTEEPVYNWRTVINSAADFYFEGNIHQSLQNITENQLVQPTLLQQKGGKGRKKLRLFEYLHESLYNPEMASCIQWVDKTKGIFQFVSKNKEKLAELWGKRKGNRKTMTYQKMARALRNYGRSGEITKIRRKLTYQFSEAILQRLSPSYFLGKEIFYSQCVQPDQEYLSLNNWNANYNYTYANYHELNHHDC
Outline: as §1

[5] = molecular target: T3, ELK4 (Homo sapiens, UniProt P28324-2 1-405); settings: protein: recombinant; tags: N-terminal GST; dsDNA, one strand shown
T3 sequence: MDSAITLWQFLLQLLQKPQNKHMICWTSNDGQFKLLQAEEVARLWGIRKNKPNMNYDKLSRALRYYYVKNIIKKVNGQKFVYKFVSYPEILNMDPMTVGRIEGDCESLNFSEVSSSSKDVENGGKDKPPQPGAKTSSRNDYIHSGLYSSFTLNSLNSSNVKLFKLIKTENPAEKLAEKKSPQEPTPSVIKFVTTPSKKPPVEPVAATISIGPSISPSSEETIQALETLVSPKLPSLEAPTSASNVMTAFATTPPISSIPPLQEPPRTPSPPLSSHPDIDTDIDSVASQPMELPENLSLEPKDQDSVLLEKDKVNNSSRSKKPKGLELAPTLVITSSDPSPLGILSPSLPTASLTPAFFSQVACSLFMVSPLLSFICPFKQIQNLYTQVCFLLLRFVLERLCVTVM
Outline: as §1

[6] = molecular target: T4, ELF3 (Homo sapiens, UniProt P78545 1-371); settings: protein: recombinant; tags: N-terminal GST; dsDNA, one strand shown
T4 sequence: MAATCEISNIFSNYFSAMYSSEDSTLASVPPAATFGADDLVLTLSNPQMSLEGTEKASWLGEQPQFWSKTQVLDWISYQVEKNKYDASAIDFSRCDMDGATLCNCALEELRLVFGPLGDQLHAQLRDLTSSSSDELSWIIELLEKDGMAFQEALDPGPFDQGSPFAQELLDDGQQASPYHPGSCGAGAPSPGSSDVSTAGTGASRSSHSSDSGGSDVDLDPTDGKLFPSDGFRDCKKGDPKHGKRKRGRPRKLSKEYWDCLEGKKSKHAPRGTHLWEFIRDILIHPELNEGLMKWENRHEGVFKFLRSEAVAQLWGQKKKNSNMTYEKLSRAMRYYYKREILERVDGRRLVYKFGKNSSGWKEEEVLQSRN
Outline: as §1

[7] = molecular target: CRX (Homo sapiens, UniProt O43186 1-299); settings: protein: recombinant; tags: N-terminal GST; dsDNA, one strand shown
Outline: as §1

[8] = molecular target: ETV1 (Homo sapiens, UniProt P50549 1-477); settings: protein: recombinant; tags: N-terminal GST; dsDNA, one strand shown
Outline: as §1

[9] = molecular target: T5, ERF (Homo sapiens, UniProt P50548 1-548); settings: protein: recombinant; tags: N-terminal GST; dsDNA, one strand shown
T5 sequence: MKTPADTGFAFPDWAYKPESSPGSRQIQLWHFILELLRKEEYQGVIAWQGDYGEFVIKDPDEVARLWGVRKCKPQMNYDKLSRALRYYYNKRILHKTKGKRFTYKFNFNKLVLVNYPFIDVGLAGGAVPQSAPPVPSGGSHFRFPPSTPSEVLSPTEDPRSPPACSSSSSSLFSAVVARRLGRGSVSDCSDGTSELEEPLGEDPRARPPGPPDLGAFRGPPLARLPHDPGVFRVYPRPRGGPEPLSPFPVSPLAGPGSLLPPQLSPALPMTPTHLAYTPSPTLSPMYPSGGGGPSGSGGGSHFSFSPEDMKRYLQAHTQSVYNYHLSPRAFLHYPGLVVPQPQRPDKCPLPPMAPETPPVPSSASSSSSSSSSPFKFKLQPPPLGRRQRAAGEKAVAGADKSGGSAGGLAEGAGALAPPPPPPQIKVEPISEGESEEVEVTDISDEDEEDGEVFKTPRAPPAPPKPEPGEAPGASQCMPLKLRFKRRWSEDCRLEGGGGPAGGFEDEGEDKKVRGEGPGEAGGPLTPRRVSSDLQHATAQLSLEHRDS
Outline: as §1

[10] = molecular target: T6, ETV3 (Homo sapiens, UniProt P41162-2 1-143); settings: protein: recombinant; tags: N-terminal GST; dsDNA, one strand shown
T6 sequence: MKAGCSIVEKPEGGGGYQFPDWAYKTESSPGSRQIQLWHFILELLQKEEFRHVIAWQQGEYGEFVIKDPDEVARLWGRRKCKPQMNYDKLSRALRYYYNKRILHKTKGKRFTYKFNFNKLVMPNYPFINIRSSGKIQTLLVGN
Outline: as §1

[11] = molecular target: ETV6 (Homo sapiens, UniProt P41212 1-452); settings: protein: recombinant; tags: N-terminal GST; dsDNA, one strand shown
Outline: as §1

[12] = molecular target: T7, ETV3L (Homo sapiens, UniProt Q6ZN32 1-361); settings: protein: recombinant; tags: N-terminal GST; dsDNA, one strand shown
T7 sequence: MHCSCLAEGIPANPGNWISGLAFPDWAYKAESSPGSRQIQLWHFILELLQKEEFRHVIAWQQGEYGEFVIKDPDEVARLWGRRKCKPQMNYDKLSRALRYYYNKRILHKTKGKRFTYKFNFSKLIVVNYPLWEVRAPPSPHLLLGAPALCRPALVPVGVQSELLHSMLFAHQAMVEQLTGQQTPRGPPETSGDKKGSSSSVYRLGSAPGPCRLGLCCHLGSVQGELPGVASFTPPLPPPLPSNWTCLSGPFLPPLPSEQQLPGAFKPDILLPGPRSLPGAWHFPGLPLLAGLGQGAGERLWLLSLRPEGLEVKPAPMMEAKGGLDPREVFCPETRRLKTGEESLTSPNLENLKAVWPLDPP
Outline: as §1

[13] = molecular target: T8, ETS2 (Homo sapiens, UniProt P15036 1-469); settings: protein: recombinant; tags: N-terminal GST; dsDNA, one strand shown
T8 sequence: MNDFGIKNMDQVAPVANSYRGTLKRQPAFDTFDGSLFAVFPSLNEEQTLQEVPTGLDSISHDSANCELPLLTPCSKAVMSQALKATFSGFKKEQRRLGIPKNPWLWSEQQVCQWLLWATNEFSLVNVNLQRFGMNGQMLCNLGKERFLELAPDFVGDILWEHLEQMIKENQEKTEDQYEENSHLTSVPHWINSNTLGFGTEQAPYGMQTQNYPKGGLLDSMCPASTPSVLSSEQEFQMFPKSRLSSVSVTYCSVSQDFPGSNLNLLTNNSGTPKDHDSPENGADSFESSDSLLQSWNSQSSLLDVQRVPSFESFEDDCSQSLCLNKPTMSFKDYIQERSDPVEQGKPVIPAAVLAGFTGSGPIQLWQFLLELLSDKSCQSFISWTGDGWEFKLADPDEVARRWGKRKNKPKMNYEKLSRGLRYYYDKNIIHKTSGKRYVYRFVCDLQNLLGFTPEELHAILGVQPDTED
Outline: as §1

[14] = molecular target: T9, SPDEF (Homo sapiens, UniProt O95238 1-335); settings: protein: recombinant; tags: N-terminal GST; dsDNA, one strand shown
T9 sequence: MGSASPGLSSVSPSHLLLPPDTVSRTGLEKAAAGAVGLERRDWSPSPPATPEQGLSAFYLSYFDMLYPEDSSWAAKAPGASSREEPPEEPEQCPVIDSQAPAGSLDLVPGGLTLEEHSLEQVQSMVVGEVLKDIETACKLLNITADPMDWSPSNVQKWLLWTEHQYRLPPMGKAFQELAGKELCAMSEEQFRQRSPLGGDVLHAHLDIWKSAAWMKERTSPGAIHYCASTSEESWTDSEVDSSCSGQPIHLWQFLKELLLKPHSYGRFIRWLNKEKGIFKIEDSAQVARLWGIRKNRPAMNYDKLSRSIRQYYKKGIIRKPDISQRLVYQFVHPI
Outline: as §1

[15] = molecular target: T10, ELF5 (Homo sapiens, UniProt Q9UKW6-2 1-255); settings: protein: recombinant; tags: N-terminal GST; dsDNA, one strand shown
T10 sequence: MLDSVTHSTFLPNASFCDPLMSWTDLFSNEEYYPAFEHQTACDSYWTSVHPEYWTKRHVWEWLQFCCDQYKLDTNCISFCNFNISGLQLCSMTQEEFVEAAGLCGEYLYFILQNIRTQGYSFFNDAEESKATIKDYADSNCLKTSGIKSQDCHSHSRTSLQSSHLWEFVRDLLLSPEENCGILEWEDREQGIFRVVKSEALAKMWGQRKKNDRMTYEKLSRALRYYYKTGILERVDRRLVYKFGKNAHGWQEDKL
Outline: as §1

ETV1, sequence (P50549 whole entry): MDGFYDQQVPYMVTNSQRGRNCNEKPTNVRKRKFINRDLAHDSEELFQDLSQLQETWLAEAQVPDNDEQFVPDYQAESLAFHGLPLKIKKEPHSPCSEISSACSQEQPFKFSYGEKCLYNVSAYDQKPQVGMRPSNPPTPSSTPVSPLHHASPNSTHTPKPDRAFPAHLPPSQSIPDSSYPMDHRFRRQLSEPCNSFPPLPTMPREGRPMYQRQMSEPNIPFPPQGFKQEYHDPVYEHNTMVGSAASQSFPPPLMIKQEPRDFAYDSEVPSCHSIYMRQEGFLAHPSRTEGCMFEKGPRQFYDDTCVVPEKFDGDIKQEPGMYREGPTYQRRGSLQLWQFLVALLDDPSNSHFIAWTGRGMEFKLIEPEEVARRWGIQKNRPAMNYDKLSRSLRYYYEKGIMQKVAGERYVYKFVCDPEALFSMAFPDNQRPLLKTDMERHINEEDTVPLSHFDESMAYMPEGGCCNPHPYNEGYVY
CRX, sequence (O43186 whole entry): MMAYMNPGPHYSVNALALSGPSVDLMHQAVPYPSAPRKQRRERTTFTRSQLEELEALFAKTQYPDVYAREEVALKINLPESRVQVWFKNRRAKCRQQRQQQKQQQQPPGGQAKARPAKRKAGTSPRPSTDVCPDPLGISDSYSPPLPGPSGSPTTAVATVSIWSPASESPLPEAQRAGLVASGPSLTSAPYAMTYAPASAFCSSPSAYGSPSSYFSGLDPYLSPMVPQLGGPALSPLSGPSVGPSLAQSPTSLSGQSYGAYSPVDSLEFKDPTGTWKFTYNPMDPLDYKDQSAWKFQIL
ETV5, sequence (P41161 whole entry): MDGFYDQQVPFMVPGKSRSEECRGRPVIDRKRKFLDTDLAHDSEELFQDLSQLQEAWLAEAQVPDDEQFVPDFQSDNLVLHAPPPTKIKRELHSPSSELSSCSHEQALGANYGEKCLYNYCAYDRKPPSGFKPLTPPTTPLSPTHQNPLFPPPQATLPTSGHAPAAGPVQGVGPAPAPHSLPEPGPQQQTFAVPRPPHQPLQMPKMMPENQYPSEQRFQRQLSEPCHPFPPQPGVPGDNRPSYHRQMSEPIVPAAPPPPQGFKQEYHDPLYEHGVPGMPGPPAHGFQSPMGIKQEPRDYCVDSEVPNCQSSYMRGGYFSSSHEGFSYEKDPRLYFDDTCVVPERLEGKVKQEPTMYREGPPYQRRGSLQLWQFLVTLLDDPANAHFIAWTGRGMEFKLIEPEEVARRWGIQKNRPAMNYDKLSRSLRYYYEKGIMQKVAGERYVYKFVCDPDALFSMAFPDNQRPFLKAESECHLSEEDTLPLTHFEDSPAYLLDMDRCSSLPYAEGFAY
HSF1, sequence (Q00613 whole entry): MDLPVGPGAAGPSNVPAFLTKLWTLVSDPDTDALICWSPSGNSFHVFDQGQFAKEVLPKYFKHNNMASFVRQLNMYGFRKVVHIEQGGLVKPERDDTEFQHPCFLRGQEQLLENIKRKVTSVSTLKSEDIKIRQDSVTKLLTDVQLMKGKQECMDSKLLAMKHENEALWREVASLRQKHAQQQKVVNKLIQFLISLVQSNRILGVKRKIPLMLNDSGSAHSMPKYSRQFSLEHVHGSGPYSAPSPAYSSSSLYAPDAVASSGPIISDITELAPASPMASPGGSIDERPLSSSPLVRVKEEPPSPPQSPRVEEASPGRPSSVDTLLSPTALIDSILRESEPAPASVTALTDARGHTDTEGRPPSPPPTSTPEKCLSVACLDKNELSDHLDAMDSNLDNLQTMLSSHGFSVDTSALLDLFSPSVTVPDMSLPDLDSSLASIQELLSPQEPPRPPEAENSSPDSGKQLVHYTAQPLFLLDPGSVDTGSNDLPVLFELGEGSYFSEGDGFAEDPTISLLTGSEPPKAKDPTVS
ETV6, sequence (P41212 whole entry): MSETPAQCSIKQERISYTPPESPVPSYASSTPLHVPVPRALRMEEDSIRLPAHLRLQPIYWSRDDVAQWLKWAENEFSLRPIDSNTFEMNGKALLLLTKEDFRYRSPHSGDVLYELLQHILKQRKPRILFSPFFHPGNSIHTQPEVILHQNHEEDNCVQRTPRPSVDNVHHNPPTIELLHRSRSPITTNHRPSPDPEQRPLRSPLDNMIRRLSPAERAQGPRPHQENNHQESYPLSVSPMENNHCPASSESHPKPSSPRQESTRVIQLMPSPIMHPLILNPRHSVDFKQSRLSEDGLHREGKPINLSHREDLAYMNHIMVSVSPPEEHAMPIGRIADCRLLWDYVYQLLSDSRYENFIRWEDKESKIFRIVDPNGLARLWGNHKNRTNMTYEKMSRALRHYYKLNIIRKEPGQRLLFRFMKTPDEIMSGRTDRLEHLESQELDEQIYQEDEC

| Sequence | binding signal [1] | binding signal [2] | binding signal [3] | binding signal [4] | binding signal [5] | binding signal [6] | binding signal [7] | binding signal [8] | binding signal [9] | binding signal [10] | binding signal [11] | binding signal [12] | binding signal [13] | binding signal [14] | binding signal [15] |
| --- | --- | --- | --- | --- | --- | --- | --- | --- | --- | --- | --- | --- | --- | --- | --- |
| AAAGCC | 1.03 fold enrichment (6-mer frequency, TF over GST control) | 1.02 fold enrichment (6-mer frequency, TF over GST control) | 1.14 fold enrichment (6-mer frequency, TF over GST control) | 1.14 fold enrichment (6-mer frequency, TF over GST control) | 1.02 fold enrichment (6-mer frequency, TF over GST control) | 1.01 fold enrichment (6-mer frequency, TF over GST control) | 1.42 fold enrichment (6-mer frequency, TF over GST control) | 1.03 fold enrichment (6-mer frequency, TF over GST control) | 1.01 fold enrichment (6-mer frequency, TF over GST control) | 1.05 fold enrichment (6-mer frequency, TF over GST control) | 1.01 fold enrichment (6-mer frequency, TF over GST control) | – | – | – | – |
| TCATAA | – | 1.06 fold enrichment (6-mer frequency, TF over GST control) | 1.14 fold enrichment (6-mer frequency, TF over GST control) | 1.12 fold enrichment (6-mer frequency, TF over GST control) | 1.09 fold enrichment (6-mer frequency, TF over GST control) | – | 1.38 fold enrichment (6-mer frequency, TF over GST control) | 1.07 fold enrichment (6-mer frequency, TF over GST control) | – | – | – | 1 fold enrichment (6-mer frequency, TF over GST control) | 1.01 fold enrichment (6-mer frequency, TF over GST control) | 1.01 fold enrichment (6-mer frequency, TF over GST control) | 1.02 fold enrichment (6-mer frequency, TF over GST control) |

— paper PMC7862700, “An all-to-all approach to the identification of sequence-specific readers for epigenetic DNA modifications on cytosine”
